The text below walks through data of PubChem BioAssay (NCI).

The panel holds about 83,000 compounds, 20% with a hit somewhere; the sample as a whole holds those more often.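 In brief: 96-well plates, 48 h treatment, single concentration, percent growth endpoint.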 Values without a mark were called inactive. Activity calls are given as the source filed them. The calls were made as follows: active = growth percent below 10; inactive = the rest.

Test systems include NCI-H23 lung; NCI-H226 lung; NCI-H322M lung; HOP-62 NSCLC; NCI-H460 lung; HOP-92 NSCLC; NCI-H522 lung; A549/ATCC NSCLC; 786-0 renal; COLO 205 colon.
Holding throughout (experiment): NCI-60 one-dose screen, 48 h (100 = growth as untreated, 0 = no growth, -100 = all killed)
Conditions in all cases: 10 µM unless noted

With `CC1=C(SCCC(=O)OC(C[Se]C2=C(C)C(=O)c3ccccc3C2=O)C(=O)NCCCCCC(=O)OCc2ccccc2)C(=O)c2ccccc2C1=O` (stereo not given), the growth with NCI-H23 lung was 15.2%; in the experiment with NCI-H226 lung, 93.4%; in the experiment with NCI-H322M lung it was 8.06% (active); in the experiment on HOP-62 NSCLC, 12.8%; with NCI-H460 lung, 10.9%; with HOP-92 NSCLC, 58.4%. For the same molecule, the growth in the experiment on NCI-H522 lung was 20.7%; in the experiment on A549/ATCC NSCLC, 22.2%; in the experiment with 786-0 renal, 40.1%; in the experiment with COLO 205 colon it was 40%.
As for `CCN(CC)c1ccc2nc3c4ccccc4c(=NC(=O)c4ccccc4-c4c5ccc(N(CC)CC)cc5[o+]c5cc(N(CC)CC)ccc45)cc-3oc2c1`, the growth in the experiment with NCI-H23 lung was 10.9%; in the experiment on NCI-H226 lung it was 76.5%; in the experiment on NCI-H322M lung it was 11.6%; in the experiment with HOP-62 NSCLC, 17.4%; in the experiment with NCI-H460 lung it was -54.1% (active); in the experiment on HOP-92 NSCLC, 1.45% (active). Also, the growth with NCI-H522 lung is -5.73% (active); with A549/ATCC NSCLC, 14.5%; in the experiment with 786-0 renal, -28.3% (active); in the experiment on COLO 205 colon it was -80.1% (active).
With `N#Cc1c(-c2ccccc2)cc(-c2ccc(Nc3nc(Nc4ccc(F)cc4)nc(Nc4ccc(F)cc4)n3)cc2)nc1N`, the growth was 72.9% in the experiment with NCI-H23 lung; 101% in the experiment on NCI-H226 lung; 96.2% in the experiment on NCI-H322M lung; 80.5% in the experiment with HOP-62 NSCLC; 104% with NCI-H460 lung; 46.8% in the experiment on HOP-92 NSCLC. Besides, the growth in the experiment with NCI-H522 lung is 89%; in the experiment on A549/ATCC NSCLC it was 86.2%; in the experiment on 786-0 renal, 83.9%; in the experiment with COLO 205 colon, 81.9%.
On to `O=C(COc1ccc(/C=C2\Oc3ccccc3C2=O)cc1)Nc1nc2ccccc2s1`, for which the growth in the experiment with NCI-H23 lung is 48.5%; with NCI-H226 lung it was 98.4%; with NCI-H322M lung it was 118%; in the experiment with HOP-62 NSCLC, 73.8%; with NCI-H460 lung it was 111%; in the experiment with HOP-92 NSCLC, -90.4% (active). Also, the growth is -79.9% (active) in the experiment with NCI-H522 lung, 68.3% with A549/ATCC NSCLC, 49% in the experiment with 786-0 renal and 91.5% in the experiment with COLO 205 colon.
On to `Clc1ccc(-c2c3ccc(=[N+]4CCCCC4)cc-3oc3cc(N4CCCCC4)ccc23)cc1`, for which the growth was -85.2% (active) with NCI-H23 lung; -87.6% (active) with NCI-H226 lung; -88.4% (active) in the experiment on NCI-H322M lung; -89% (active) with HOP-62 NSCLC; -76.2% (active) in the experiment with NCI-H460 lung; -70.1% (active) in the experiment with HOP-92 NSCLC. In addition, the growth was -87.7% (active) with NCI-H522 lung, -67.4% (active) in the experiment with A549/ATCC NSCLC, -96.5% (active) with 786-0 renal and -71.1% (active) with COLO 205 colon.
Take `CC/C=C\CCC/C=C1/C(=O)C=C[C@@H]1C/C=C\CCCC(=O)O`: the growth in the experiment on NCI-H23 lung was 80.4%; with NCI-H226 lung it was 90.3%; with NCI-H322M lung it was 107%; in the experiment on HOP-62 NSCLC it was 100%; in the experiment on NCI-H460 lung it was 83.7%; with HOP-92 NSCLC, 75.3%. In addition, the growth in the experiment on NCI-H522 lung is 29.9%; with A549/ATCC NSCLC, 79.9%; in the experiment with 786-0 renal it was 85.2%; in the experiment on COLO 205 colon, 85.8%.
Regarding `N/C(=N\c1nc2ccccc2s1)NC(=O)Nc1cccc(Cl)c1`, the growth in the experiment on NCI-H23 lung was 59.4%; with NCI-H226 lung, 55.3%; in the experiment with NCI-H322M lung, 53.3%; in the experiment with HOP-62 NSCLC, 36.8%; with NCI-H460 lung, 15.1%; in the experiment with HOP-92 NSCLC, 51.6%. Besides, the growth is 17.1% in the experiment with NCI-H522 lung, 40.4% with A549/ATCC NSCLC, 34.8% with 786-0 renal and 26.2% with COLO 205 colon.
Regarding `CN(C)CCC=C1c2ccccc2C(C)(C)c2ccccc21`, the growth is 65.8% in the experiment on NCI-H23 lung; 122% in the experiment with NCI-H226 lung; 99.1% with NCI-H322M lung; 64.5% in the experiment with HOP-62 NSCLC; 85.6% with NCI-H460 lung; 36.7% with HOP-92 NSCLC. In addition, the growth with NCI-H522 lung is 76.5%; with A549/ATCC NSCLC it was 88.9%; with 786-0 renal it was 67.4%; in the experiment with COLO 205 colon, 68.7%.
In the case of `CC1(C)CC[C@]2(C(=O)N3CCOCC3)CC[C@]3(C)C(=CC[C@@H]4[C@@]5(C)CC[C@H](OC(=O)c6cccnc6)C(C)(C)[C@@H]5CC[C@]43C)[C@@H]2C1`, the growth in the experiment with NCI-H23 lung is 68.9%; in the experiment on NCI-H226 lung, 50.1%; in the experiment with NCI-H322M lung it was 88.2%; in the experiment on HOP-62 NSCLC, 78.7%; in the experiment with NCI-H460 lung it was 18.3%; with HOP-92 NSCLC it was 66.4%. Also, the growth is 73.3% with NCI-H522 lung, 47.3% in the experiment with A549/ATCC NSCLC, 62.4% with 786-0 renal and 58.4% in the experiment with COLO 205 colon.
Take `Cc1ccc(-n2nc3c(c(C#N)c2=O)CC(c2ccccc2Cl)C([N+](=O)[O-])=C3O)cc1` (stereo not given): the growth with NCI-H23 lung was 101%; in the experiment with NCI-H226 lung, 102%; with NCI-H322M lung, 101%; in the experiment on HOP-62 NSCLC it was 91%; in the experiment on NCI-H460 lung, 99.3%; in the experiment on HOP-92 NSCLC, 103%. Moreover, the growth is 89% with NCI-H522 lung, 95.4% with A549/ATCC NSCLC, 102% in the experiment with 786-0 renal and 108% with COLO 205 colon.
`Cc1cccc(Cc2cnc(NC(=O)/C=C/c3ccco3)s2)c1`: the growth with NCI-H23 lung was 28.2%; with NCI-H226 lung it was 50.3%; in the experiment on NCI-H322M lung, 37.8%; in the experiment on HOP-62 NSCLC it was 23.7%; in the experiment on NCI-H460 lung, 3.34% (active); in the experiment with HOP-92 NSCLC, 78%. For the same molecule, the growth was -12% (active) in the experiment on NCI-H522 lung, 20% with A549/ATCC NSCLC, 36% in the experiment on 786-0 renal and 2.49% (active) in the experiment on COLO 205 colon.
Turning to `N#Cc1c(-c2cccc(Cl)c2)cc(-c2cccc(F)c2)[nH]c1=O`, the growth in the experiment with NCI-H23 lung is 96.3%; with NCI-H226 lung it was 95.1%; in the experiment on NCI-H322M lung, 90.8%; in the experiment on HOP-62 NSCLC, 93.4%; in the experiment with NCI-H460 lung it was 95.9%; in the experiment on HOP-92 NSCLC it was 55.3%. The growth in the experiment on NCI-H522 lung is 85%; in the experiment on A549/ATCC NSCLC it was 84.5%; in the experiment on 786-0 renal, 90.3%; in the experiment on COLO 205 colon, 109%.
Consider `O=C(O)C1CCC(=O)N1C(=O)OCc1ccccc1` (stereo not given), for which the growth is 93.7% with NCI-H23 lung; 94.1% in the experiment with NCI-H226 lung; 94% in the experiment with NCI-H322M lung; 94.2% in the experiment on HOP-62 NSCLC; 106% in the experiment on NCI-H460 lung; 98.7% with HOP-92 NSCLC. The growth in the experiment with NCI-H522 lung is 92.8%; with A549/ATCC NSCLC, 96.7%; in the experiment with 786-0 renal, 93%; in the experiment with COLO 205 colon it was 124%.
